Where “and” joins values, the source holds several entries; their conditions need not be identical. Equal entries are not always repeated. Records with an inconclusive call do not appear. Calls of active or inactive are those of the source. Calls follow the shape of the dose curve; as a rule, active = well fitted curve in the direction sought with a large enough effect in the repeat runs; inconclusive = weak or mixed curves; inactive = no such curve, though single readings can be large; an effect the other way counts as inactive or inconclusive.
Tests used:
[1] = A CellTox Green Cytotoxicity Assay to monitor cytotoxicity in HEK293 cells - 40 hour (AID 1224871); also: nearly all actives have a fitted effect of over 45% in size
In short: (§1)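 Seeding of HEK293 cells together with cytotoxicity dye preceded a 5 h incubation at 37 C/5% CO2. Test compounds in DMSO were then added and fluorescence monitored across 40 h.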

[2] = qHTS RealTime-Glo MT Cell Viability Assay in HEK293 cells - 16 hour (AID 1224872); also: top concentration of the series differs between compounds; nearly all actives have a fitted effect of over 50% in size
In short: (§2)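 Viability tracked continuously by luminescence as live cells reduce a prosubstrate for NanoLuc; HEK293 cells preincubated 5 h, compound-treated at 37 C, and read at 0, 8, 16, 24, 32 and 40 h.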

[3] = qHTS RealTime-Glo MT Cell Viability Assay in HepG2 cells - 8 hour (AID 1224873); also: nearly all actives have a fitted effect of over 55% in size
In short: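 HepG2 cells mixed with RealTime-Glo MT reagents (NanoLuc plus cell-permeant prosubstrate) were seeded at 600 cells/well, incubated 5 h at 37 C/5% CO2, then pinned with compounds in DMSO; nonlytic luminescence tracked viability during 40 h treatment.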

[4] = qHTS RealTime-Glo MT Cell Viability Assay in HEK293 cells - 40 hour (AID 1224874); details: RealTime-Glo luminescence; max response: hits give low values; also: nearly all actives have a fitted effect of over 50% in size
In short: (§3)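 Tox21 screen in HEK293 using RealTime-Glo MT chemistry, with cells and reagent co-dispensed. Luminescence proportional to viable cell number was captured at intervals during 40 h compound exposure at 37 C.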

[5] = A CellTox Green Cytotoxicity Assay to monitor cytotoxicity in HEK293 cells - 24 hour (AID 1224875); also: series mostly up to about 77 µM; nearly all actives have a fitted effect of over 45% in size
In short: as §1

[6] = A CellTox Green Cytotoxicity Assay to monitor cytotoxicity in HepG2 cells - 16 hour (AID 1224876); also: nearly all actives have a fitted effect of over 45% in size
In short: (§4)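 Nonlytic assay: viable cells exclude the dye, so fluorescence scales with cell death. HepG2 at 600 cells/well, compounds added after 5 h, signal read across 40 h.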

[7] = qHTS RealTime-Glo MT Cell Viability Assay in HepG2 cells - 32 hour (AID 1224877); also: nearly all actives have a fitted effect of over 55% in size
In short: (§5)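 Viability was tracked continuously by NanoLuc luminescence from prosubstrate reduced by living HepG2 cells, at successive time points over 40 h of compound exposure. Cells with reagent were preincubated 5 h at 37 °C before compound addition.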

[8] = A CellTox Green Cytotoxicity Assay to monitor cytotoxicity in HepG2 cells - 24 hour (AID 1224878); also: nearly all actives have a fitted effect of over 45% in size
In short: as §4

[9] = A CellTox Green Cytotoxicity Assay to monitor cytotoxicity in HepG2 cells - 40 hour (AID 1224879); also: nearly all actives have a fitted effect of over 40% in size
In short: as §4

[10] = qHTS RealTime-Glo MT Cell Viability Assay in HEK293 cells - 0 hour (AID 1224880)
In short: as §3

[11] = A CellTox Green Cytotoxicity Assay to monitor cytotoxicity in HEK293 cells - 32 hour (AID 1224881); also: nearly all actives have a fitted effect of over 40% in size
In short: as §1

[12] = A CellTox Green Cytotoxicity Assay to monitor cytotoxicity in HepG2 cells - 0 hour (AID 1224882); also: nearly all actives have a fitted effect of over 35% in size
In short: as §4

[13] = A CellTox Green Cytotoxicity Assay to monitor cytotoxicity in HepG2 cells - 32 hour (AID 1224883); also: nearly all actives have a fitted effect of over 50% in size
In short: as §4

[14] = A CellTox Green Cytotoxicity Assay to monitor cytotoxicity in HEK293 cells - 8 hour (AID 1224884); also: nearly all actives have a fitted effect of over 35% in size
In short: as §1

[15] = qHTS RealTime-Glo MT Cell Viability Assay in HepG2 cells - 16 hour (AID 1224885); also: nearly all actives have a fitted effect of over 50% in size
In short: as §5

[16] = qHTS RealTime-Glo MT Cell Viability Assay in HEK293 cells - 24 hour (AID 1224886)
In short: as §2

[17] = qHTS RealTime-Glo MT Cell Viability Assay in HEK293 cells - 8 hour (AID 1224887)
In short: as §3

[18] = A CellTox Green Cytotoxicity Assay to monitor cytotoxicity in HEK293 cells - 16 hour (AID 1224888); also: nearly all actives have a fitted effect of over 35% in size
In short: as §1

[19] = qHTS RealTime-Glo MT Cell Viability Assay in HepG2 cells - 0 hour (AID 1224889); also: nearly all actives have a fitted effect of over 50% in size
In short: as §5

[20] = A CellTox Green Cytotoxicity Assay to monitor cytotoxicity in HepG2 cells - 8 hour (AID 1224890); also: nearly all actives have a fitted effect of over 45% in size
In short: as §4
% is scaled to controls: 0 for no effect and ±100 for the full control effect.

CC[N+](CC)(CC(=O)Nc1c(C)cccc1C)Cc1ccccc1
inactive: Potency [1] | Potency [2] | Potency [3] | max response [4] -15.4% and 1.42% | Potency [5] | Potency [6] | Potency [7] | Potency [8] | Potency [9] | Potency [10] | Potency [11] | Potency [12] | Potency [13] | Potency [14] | Potency [15] | Potency [16] | Potency [17] | Potency [18] | Potency [19] | Potency [20]

CC(=O)c1nccs1
inactive: Potency [1] | Potency [2] | Potency [3] | max response [4] 1.39% and 3.29% | Potency [5] | Potency [6] | Potency [7] | Potency [8] | Potency [9] | Potency [10] | Potency [11] | Potency [12] | Potency [13] | Potency [14] | Potency [15] | Potency [16] | Potency [17] | Potency [18] | Potency [19] | Potency [20]

C=C1C[C@]23C[C@@]1(O)CC[C@H]2[C@@]12C=C[C@H](O)[C@@](C)(C(=O)O1)[C@H]2[C@@H]3C(=O)O
inactive: Potency [1] | Potency [2] | Potency [3] | max response [4] 3.96% and 1.17% | Potency [5] | Potency [6] | Potency [7] | Potency [8] | Potency [9] | Potency [10] | Potency [11] | Potency [12] | Potency [13] | Potency [14] | Potency [15] | Potency [16] | Potency [17] | Potency [18] | Potency [19] | Potency [20]

From PubChem BioAssay (Tox21)
